Data taken from PubChem BioAssay (Tox21).
Inconclusive results are not listed. Where a call stands in place of a potency, no number is given. Unmarked numbers belong to inactive results. Activity calls are given as the source filed them. The call rests on the fitted dose curve; in most records, active means well fitted cell-killing curve with a large enough effect in the repeat runs; inconclusive means weak or mixed curves, or effect the other way; inactive means no such curve, though single readings can be large or run the other way.
Potency means the concentration at half of the fitted maximal effect.

Assay: qHTS assay to identify small molecule agonists of the RXR signaling pathway - cell viability counter screen (AID 1159529); further: nearly all actives have a fitted effect of over 50% in size;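 on activity change, negative = cytotoxicity: HEK 293T cells carrying an RXR-alpha UAS beta-lactamase reporter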
Conditions: RXR-alpha-bla HEK293T viability, CellTiter-Glo, 16 h; series mostly up to 76.8 µM
Procedure, shortened: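 In this parallel viability measure, GeneBLAzer RXR-alpha HEK 293T cells (2% charcoal-stripped FBS) were given a 5 hr preincubation, treated with compounds 16 hr at 37 C, and read by CellTiter-Glo luminescence.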
In the case of `CCOC(=O)c1cccnc1`, the Potency is reported as “inactive”.
In the case of `CCn1cc(C(=O)O)c(=O)c2cnc(N3CCNCC3)nc21`, the Potency is reported as “inactive”.
In the case of `CC(C)(CO)[N+](=O)[O-]`, the Potency is reported as “inactive”.
In the case of `CC[N+]1(CC)CCC(=C(c2ccccc2)c2ccccc2)C1C` (stereo not given), the Potency is reported as “inactive”.
In the case of `CCCCC(CC)COC(=O)CCCCCCCCC(=O)OCC(CC)CCCC` (stereo not given), the Potency is reported as “inactive”.
With `CCCCCCCN` the Potency was “inactive”.
For `CC/C=C\CCOC(=O)CC`, the Potency was “inactive”.
In the case of `Nc1ncn([C@H]2C[C@H](O)[C@@H](CO)O2)c(=O)n1`, the Potency is reported as “inactive”.
With `N=c1ccn2c(n1)O[C@H]1[C@H](O)[C@@H](CO)O[C@H]12` the Potency was “inactive”.
In the case of `Cc1cccc(C)c1NC(=O)CN(CC(=O)O)CC(=O)O`, the Potency is reported as “inactive”.
For `CC(CC=O)c1ccccc1` (stereo not given), the Potency was “inactive”.
In the case of `C1CCCNCCC1`, the Potency is reported as “inactive”.
With `COc1ccc(C(=O)N2CCN(CC(=O)N3CCOCC3)CC2)cc1` the Potency was “inactive”.
For `O=C(CS)Nc1ccccc1`, the Potency was “inactive”.
In the case of `Cc1ccc(N=Nc2c(O)c(C(=O)O)cc3ccccc23)c(S(=O)(=O)O)c1`, the Potency is reported as “inactive”.
With `NCC(=O)CCC(=O)O` the Potency was “inactive”.
For `CN(C)CCN(Cc1ccccc1)c1ccccn1`, the Potency was “inactive”.
In the case of `CN1Cc2cc(C(=O)N3CCC(C4CCNCC4)CC3)ccc2NC(CC(=O)O)C1=O` (stereo not given), the Potency is reported as “inactive”.
Compound `CC(CSC(=O)c1ccccc1)C(=O)N1C[C@@H](Sc2ccccc2)C[C@H]1C(=O)O` (stereo not given in full) has an activity change, negative = cytotoxicity of -1.14% [at 15.8 µM].
For `CCCCCCCCCOS(=O)(=O)O`, the Potency was “inactive”.
With `CC(=O)c1cccc([N+](=O)[O-])c1` the Potency was “inactive”.
For `CN(C)C(=O)NC1(c2ccccc2)CCN(CC[C@@]2(c3ccc(F)c(F)c3)CN(C(=O)c3ccccc3)CCO2)CC1`, the Potency was 45.5 µM (active).
In the case of `CCCCC(CC)CN1C(=O)C2C3C=CC(C3)C2C1=O` (stereo not given), the Potency is reported as “inactive”.
With `CC(C)(COC(=O)c1ccccc1)COC(=O)c1ccccc1` the Potency was “inactive”.
For `CCN(CC)CCNc1ccc(CNC=O)c2sc3ccc(OC)cc3c(=O)c12`, the Potency was 3.09 µM (active).
In the case of `c1cc(CCCc2ccncc2)ccn1`, the Potency is reported as “inactive”.
For `O=C(Cl)c1cc(C(=O)Cl)cc(C(=O)Cl)c1`, the Potency was “inactive”.
In the case of `Cn1c(=O)cc(Oc2ccc(F)cc2F)c2cnc(NCC(C)(C)O)nc21`, the Potency is reported as “inactive”.
For `O=C(O)c1ccc(-n2nc(-c3ccccc3O)nc2-c2ccccc2O)cc1`, the Potency was “inactive”.
With `CC1=CC=C(C(C)C)CC1` the Potency was “inactive”.
With `CCCCCC[C@@H](O)C/C=C\CCCCCCCC(=O)OC` the Potency was “inactive”.
With `CC(=O)c1ccc2c(c1)N(CCCN1CCC(CCO)CC1)c1ccccc1S2` the Potency was 10.7 µM (active).
With `CN1CCN(C(c2ccccc2)c2ccccc2)CC1` the Potency was “inactive”.
With `NCCCN1CCOCC1` the Potency was “inactive”.
With `OC[C@H]1O[C@@H](OCCc2ccc(O)cc2)[C@H](O)[C@@H](O)[C@@H]1O` the Potency was “inactive”.
